Compound activity deposited in PubChem by National Center for Advancing Translational Sciences (NCATS).
An excerpt weighted towards active compounds, which were near 21% of everything screened.
DT40 TDP1 CPT: DT40-hTDP1 cell growth loss with CPT. Potency, µM (titrated, usually from 46.2 µM), usual class: inhibitors. chicken DT40 Tdp1-/-;hTDP1 cells + 20 nM CPT, ATP luminescence, 48 h. actives 12% (n = 420,000); note: nearly all actives have a fitted effect of over 55% in size
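Chicken DT40 Tdp1-/- cells stably complemented with human TDP1 were seeded at 400 cells/well in medium containing 20 nM camptothecin, exposed to pin-transferred compounds, and grown at 37 °C for at least 48 hr. Viability was read as ATP luminescence.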
RORg inh: blocks mouse ROR gamma transcriptional activity; actives 5.4% (n = 310,000); Potency, µM (highest dose often 53.6 µM), usual class: inhibitors; Drosophila S2 Gal4-RORgamma UAS-luciferase reporter, 20 h; AID 2551; P51450; note: nearly all actives have a fitted effect of over 60% in size
Target sequence (P51450 whole entry, looked up, the tested form may be a part): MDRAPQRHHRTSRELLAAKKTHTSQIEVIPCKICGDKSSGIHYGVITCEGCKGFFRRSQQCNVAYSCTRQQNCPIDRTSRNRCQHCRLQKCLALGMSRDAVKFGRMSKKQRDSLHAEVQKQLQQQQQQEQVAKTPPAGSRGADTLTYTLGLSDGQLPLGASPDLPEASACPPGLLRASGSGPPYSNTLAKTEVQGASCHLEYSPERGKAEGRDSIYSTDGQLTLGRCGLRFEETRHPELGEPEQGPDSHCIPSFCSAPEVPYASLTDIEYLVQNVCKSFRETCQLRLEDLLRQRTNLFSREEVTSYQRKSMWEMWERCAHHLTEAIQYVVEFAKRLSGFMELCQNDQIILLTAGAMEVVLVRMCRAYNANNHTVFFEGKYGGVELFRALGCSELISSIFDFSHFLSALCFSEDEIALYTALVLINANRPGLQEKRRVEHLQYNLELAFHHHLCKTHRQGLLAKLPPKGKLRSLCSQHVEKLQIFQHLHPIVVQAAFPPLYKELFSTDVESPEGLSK
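Read-out: Photinus luciferase luminescence; inhibitors lower reporter signal. Insect Schneider cells with Gal4-ROR gamma fusion under metallothionein promoter, UAS reporter; 700 uM final copper sulfate induction, 20 hr, ambient temperature.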
TDP1 cell noCPT: qHTS for Inhibitors of human tyrosyl-DNA phosphodiesterase 1 (TDP1): qHTS in cells in absence of CPT; actives 15% (n = 420,000); Potency, µM (titrated, usually from 46.2 µM), most hits filed as inhibitors; AID 686978, 2013; DT40 Tdp1-/- hTDP1 cells, no CPT, ATP luminescence, 48 h; note: nearly all actives have a fitted effect of over 55% in size
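Growth of hTDP1-complemented DT40 Tdp1-knockout cells is measured by ATP luminescence after at least 48 hr compound exposure at 37 °C, with DMSO substituting for the 20 nM CPT used in the parallel screen.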
IL-1B inflam inh: inhibitors of inflammasome signaling (IL-1 beta secretion); AID 743279; actives 4.7% (n = 360,000); THP-1 LPS/ATP IL-1B secretion, AlphaLISA, 16 h; active compounds read low; activity change, % at 57.5 µM; in the data active = activity change below about -50%; inconclusive = mostly about -30% to -49%
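Secreted IL-1B measured by AlphaLISA bead assay after 16 h compound exposure of THP-1 cells; compounds (final up to 57.5 uM) added 1 h before LPS (250 ng/mL) and ATP (1.25 mM) stimulation; lower signal means less secretion.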
ELG1 DNA repair: blocks ELG1-dependent DNA repair in HEK293T cells. AID 504467. Potency, µM (highest dose often 46.1 µM), actives largely listed as inhibitors. HEK293T ELG1-luciferase reporter, luminescence, 16 h; DNA damage induced by 5-fluorouridine. actives 2.3% (n = 330,000); note: nearly all actives have a fitted effect of over 55% in size
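Step one: seed 2,000 cells per well. Step two: pin-transfer compound or DMSO alongside 5-fluorouridine. Step three: incubate 16 hr, 37 °C, 5% CO2. Step four: add ONE-Glo, wait 30 min, read luminescence.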
Gal4-VP16 FLuc: inhibits Gal4-VP16 luciferase reporter, ROR gamma counter-screen; Drosophila S2 Gal4-VP16 UAS-luciferase, luminescence, 20 h; Potency, µM (highest dose often 53.6 µM), usual class: inhibitors; actives 3.5% (n = 310,000); AID 2546;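 note: Gal4-VP16 expression switched on by copper sulfate through the metallothionein promoter; nearly all actives have a fitted effect of over 50% in size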
Hits are given with their value; [ ] = remark or other dose. Unless noted, calls come from the whole dose curve; as a rule, active = well fitted curve in the direction sought with a large enough effect; inconclusive = small, poorly fitted or top-dose-only effect, or another doubt; inactive = no such curve, though single readings can be large; an effect the other way counts as inactive or inconclusive.

`N#CCc1ccc(Oc2ncccn2)cc1` gave DT40 TDP1 CPT inconclusive, RORg inh inactive, TDP1 cell noCPT inconclusive, IL-1B inflam inh inactive, ELG1 DNA repair inconclusive and Gal4-VP16 FLuc inactive.
`O=C1c2ccccc2C(=O)N1CCCCN(C(=O)c1cc([N+](=O)[O-])cc([N+](=O)[O-])c1)c1ccc(Cl)cc1` gave DT40 TDP1 CPT inactive, RORg inh inactive, TDP1 cell noCPT inconclusive, IL-1B inflam inh inactive, ELG1 DNA repair inactive and Gal4-VP16 FLuc inactive.
CCn1cc(C(=O)N2CCCC(C(=O)c3ccc4ccccc4c3)C2)cn1 (stereo not drawn) was read as DT40 TDP1 CPT inactive, RORg inh inactive, TDP1 cell noCPT inactive, IL-1B inflam inh inactive, ELG1 DNA repair inconclusive and Gal4-VP16 FLuc inactive.
`COc1ccc(OC)c(C(=O)CSc2nccc(-c3ccc(Br)cc3)n2)c1` gave DT40 TDP1 CPT inconclusive, RORg inh inconclusive, TDP1 cell noCPT 29µM, IL-1B inflam inh inactive, ELG1 DNA repair inconclusive and Gal4-VP16 FLuc inactive.
`COc1ccc(-c2c(C)nn3c(N4CCC5(CC4)OCCO5)cc(C)nc23)cc1OC` gave DT40 TDP1 CPT inactive, RORg inh inactive, TDP1 cell noCPT inactive, IL-1B inflam inh inactive, ELG1 DNA repair inactive and Gal4-VP16 FLuc inactive.
`COc1ccc(OC)c(/C=C/C(=O)Nc2cccc(S(=O)(=O)N3CCCC3)c2)c1` gave DT40 TDP1 CPT 23µM, RORg inh inactive, TDP1 cell noCPT 29µM, IL-1B inflam inh inactive, ELG1 DNA repair inconclusive and Gal4-VP16 FLuc inactive.
`COc1ccccc1OC1=NS(=O)(=O)c2ccccc21` gave DT40 TDP1 CPT 20.6µM, RORg inh inactive, TDP1 cell noCPT 13µM, IL-1B inflam inh inactive, ELG1 DNA repair inactive and Gal4-VP16 FLuc inactive.
`S=c1[nH]nc(COc2cccc(Cl)c2)n1Cc1ccccc1` gave DT40 TDP1 CPT inactive, RORg inh 1.4µM, TDP1 cell noCPT inactive, IL-1B inflam inh inactive, ELG1 DNA repair inconclusive and Gal4-VP16 FLuc inconclusive.
Screening O=C(OC1CCOC1=O)c1ccccc1C(=O)c1ccc(Cl)c([N+](=O)[O-])c1 (stereo not drawn) returned DT40 TDP1 CPT inconclusive, TDP1 cell noCPT inactive, IL-1B inflam inh inactive and ELG1 DNA repair inactive.
For COc1ccc(C2CC(=O)c3ccccc3O2)cc1 (stereo not drawn) the results were DT40 TDP1 CPT inconclusive, RORg inh inactive, TDP1 cell noCPT inconclusive, IL-1B inflam inh -60, ELG1 DNA repair inconclusive and Gal4-VP16 FLuc inactive.
Cc1oc2ccc(O)c(CN3CCCC(C)C3)c2c1C(=O)Nc1ccccc1 (stereo not drawn) was read as DT40 TDP1 CPT 10.3µM and TDP1 cell noCPT 16.4µM.
Screening COc1cccc2sc(N(CCCN(C)C)C(=O)c3ccc(S(=O)(=O)N4CCc5ccccc5C4)cc3)nc12 returned DT40 TDP1 CPT 14.6µM, RORg inh inactive, TDP1 cell noCPT 10.3µM, IL-1B inflam inh -97.2, ELG1 DNA repair inactive and Gal4-VP16 FLuc 28.2µM.
CN(Cc1ccccc1)c1ccc(-c2nc(-c3cccnc3)no2)cc1[N+](=O)[O-] was read as DT40 TDP1 CPT inactive and TDP1 cell noCPT inactive.
Screening Cc1cccc(N2CCN(C(=O)C3CCN(S(=O)(=O)c4cccc5cccnc45)CC3)CC2C)c1 (stereo not drawn) returned DT40 TDP1 CPT 13µM, RORg inh inactive, TDP1 cell noCPT 18µM, IL-1B inflam inh inactive, ELG1 DNA repair 18µM and Gal4-VP16 FLuc inactive.
`CCc1ccc(-n2c(=O)c3c4c(sc3n(Cc3ccccc3C#N)c2=O)CCC4)cc1` gave DT40 TDP1 CPT inactive and TDP1 cell noCPT inactive.
`CCCNC(=O)N(C)C[C@@H]1Oc2cc(C#CC(C)(C)O)ccc2S(=O)(=O)N([C@H](C)CO)C[C@H]1C` gave DT40 TDP1 CPT inactive, TDP1 cell noCPT inactive and IL-1B inflam inh inactive.
`COCCNC(=O)NC(=O)COC(=O)c1ccc2[nH]c3c(c2c1)CCCC3` gave DT40 TDP1 CPT inactive, RORg inh inactive, TDP1 cell noCPT inconclusive, IL-1B inflam inh inactive, ELG1 DNA repair inactive and Gal4-VP16 FLuc inactive.
For Cc1ccc2ccc(C(Nc3cccc(C(F)(F)F)c3)c3cccnc3)c(O)c2n1 (stereo not drawn) the results were DT40 TDP1 CPT inconclusive, RORg inh 7.1µM, TDP1 cell noCPT inconclusive, IL-1B inflam inh inactive, ELG1 DNA repair inactive and Gal4-VP16 FLuc inconclusive.
`Nc1cccc2c(O)cccc12` gave DT40 TDP1 CPT inactive, TDP1 cell noCPT inactive and IL-1B inflam inh inactive.
`CCCCN(C)CCCNC(=O)C1CCN(S(=O)(=O)CC)CC1` gave DT40 TDP1 CPT inactive and TDP1 cell noCPT inactive.
Cc1cccc(-n2c(C)c(-c3ccccc3)[nH]c2=S)c1 was read as DT40 TDP1 CPT inconclusive, RORg inh 1.1µM, TDP1 cell noCPT inconclusive, IL-1B inflam inh inactive, ELG1 DNA repair inactive and Gal4-VP16 FLuc 7.9µM.
`Oc1ccccc1Nc1nc(NCc2ccccc2)c2ccccc2n1` gave DT40 TDP1 CPT 11.6µM, RORg inh inconclusive, TDP1 cell noCPT 11.6µM, IL-1B inflam inh -100.6, ELG1 DNA repair inconclusive and Gal4-VP16 FLuc 22.4µM.
For CCCCN1CC(COCc2ccccc2)Oc2cccc(Oc3ccc(C)cc3)c2S1(=O)=O (stereo not drawn) the results were DT40 TDP1 CPT 8.2µM, TDP1 cell noCPT 7.31µM and IL-1B inflam inh inactive.
For CCOC(=O)c1nnn(CC(=O)N2N=C(c3ccccc3)CC2c2ccccc2)c1C(=O)OCC (stereo not drawn) the results were DT40 TDP1 CPT inconclusive, RORg inh 13µM, TDP1 cell noCPT 18µM, IL-1B inflam inh inactive, ELG1 DNA repair inactive and Gal4-VP16 FLuc inactive.
For COc1cc(CNc2ncnc3c2ncn3[C@H]2CN(CCN3CCOCC3)C[C@@H](CO)O2)cc(OC)c1OC the results were DT40 TDP1 CPT inactive, TDP1 cell noCPT inactive and IL-1B inflam inh inactive.
Screening O=C(COC(=O)c1ccccc1Oc1ccccc1)Nc1ccc(Br)cc1 returned DT40 TDP1 CPT inactive and TDP1 cell noCPT inactive.
For COc1ccc(C)cc1NC(=O)N1CCC(CN2CCOCC2)CC1 the results were DT40 TDP1 CPT inactive and TDP1 cell noCPT inactive.
For O=C(CSc1ncccn1)Nc1cc(Cl)ccc1[N+](=O)[O-] the results were DT40 TDP1 CPT inactive, RORg inh inactive, TDP1 cell noCPT inactive, IL-1B inflam inh inactive, ELG1 DNA repair inactive and Gal4-VP16 FLuc inactive.
COc1ccc(NC(=O)c2c(NC(=O)c3ccc(Br)cc3)sc3c2CCCC3)cc1 was read as DT40 TDP1 CPT inconclusive and TDP1 cell noCPT 21µM.
